Screening results: PubChem BioAssay, several laboratories
ERa coact inh: blocks coactivator binding to human estrogen receptor alpha. P03372. TR-FRET ER-alpha LBD / SRC-1 peptide, estradiol-bound. inhibition, % at 25.6 µM. actives 1.7% (n = 86,000); in the data active = inhibition above about 50%;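 note: 0% = receptor plus peptide control and 100% = peptide only without receptor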
Smad3 FoxH1 inh: Smad3 (human) transcription factor binding inhibition | inhibition, % at 25 µM | AID 630 | P84022 | TR-FRET Smad3/Dy647-FoxH1 peptide binding, europium anti-His | actives 0.29% (n = 88,000);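 active = compounds that reduce the energy-transfer binding signal between the protein and its labelled peptide by more than half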;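 note: 0% = Smad3 plus labelled peptide maximal FRET and 100% = peptide-only background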
Candida biofilm: kills Candida albicans biofilms; actives 0.14% (n = 85,000); AID 834; C. albicans biofilm + clotrimazole, Alamar Blue; inhibition, % at 6 µM;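 active = inhibition above 20%; inactive = inhibition below 20%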;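 note: preformed 24 hr biofilms exposed to compound for 48 hr; 0% = biofilm without compound and 100% = blank killed by clotrimazole plus chlorhexidine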
ERb coact inh: blocks coactivator binding to human estrogen receptor beta; AID 633; TR-FRET ER-beta LBD / SRC1-Cy5 peptide binding; receptor agonist-loaded with 1 µM estradiol; inhibition, % at 25.6 µM; actives 1.3% (n = 86,000); Q92731;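 active = compounds whose percent inhibition of the receptor-coactivator binding signal exceeds about 50% in the single-dose screen, limit read from the data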;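 note: 0% = receptor plus peptide wells without compound and 100% = peptide-only wells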
Target sequence (Q92731 whole entry, looked up, the tested form may be a part): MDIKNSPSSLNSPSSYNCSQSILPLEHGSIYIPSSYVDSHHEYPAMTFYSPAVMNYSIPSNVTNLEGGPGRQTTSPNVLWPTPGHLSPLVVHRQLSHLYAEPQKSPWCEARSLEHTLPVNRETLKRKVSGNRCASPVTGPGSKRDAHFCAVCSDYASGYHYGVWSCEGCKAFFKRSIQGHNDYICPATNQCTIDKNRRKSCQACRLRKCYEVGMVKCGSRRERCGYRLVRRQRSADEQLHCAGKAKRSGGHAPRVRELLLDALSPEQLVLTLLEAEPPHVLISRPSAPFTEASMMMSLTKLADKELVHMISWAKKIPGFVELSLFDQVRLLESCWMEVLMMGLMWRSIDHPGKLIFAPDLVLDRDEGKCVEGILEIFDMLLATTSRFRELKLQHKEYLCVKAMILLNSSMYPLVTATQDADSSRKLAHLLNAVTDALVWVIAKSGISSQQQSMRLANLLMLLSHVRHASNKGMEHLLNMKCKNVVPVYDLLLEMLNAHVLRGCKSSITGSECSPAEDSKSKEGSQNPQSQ
ERa coact pot: enhances coactivator binding to human estrogen receptor alpha; TR-FRET ERalpha-LBD/SRC-Cy5 coactivator binding, 2 h; 100 = basal binding, no effect; coactivator binding (% of control), % at 25.6 µM; actives 1.3% (n = 86,000); AID 639; in the data active = activity above about 200%;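 note: binding measured in presence of low estradiol as agonist stimulus; 0% = peptide alone without receptor and 100% = receptor with peptide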
* hit, by the source's call; . = no result given; [ ] = dose if it differs, or a comment. This is a sample that favours compounds with a hit; in the whole collection about 3.6% have one here.

SMILES	ERa coact inh	Smad3 FoxH1 inh	Candida biofilm	ERb coact inh	ERa coact pot
Nc1nc(SC2CCC([N+](=O)[O-])C3NONC23)c2[nH]cnc2n1 (configuration not stated)	.	24	.	.	.
Cc1c([C@@H](C)[C@H]2NC[C@H](C)C[C@@H]2O)ccc2c1C[C@@H]1[C@@H]2CC=C2C[C@@H](O)CC[C@@]21C	.	1	.	.	.
CC[C@H]1CN2CCc3cc(OC)c(OC)cc3[C@@H]2C[C@@H]1C[C@H]1NCCc2c1[nH]c1ccc(O)cc21	.	4	.	.	.
CC1=C2C(=O)[C@H]3[C@@H](CC=C4C[C@@H](O)CC[C@@]43C)[C@@H]2CC[C@@]12O[C@@H]1C[C@H](C)CN[C@H]1[C@@H]2C	.	7	.	.	.
CC1=NN(c2ccccc2)C(=O)[C@H]1N=Nc1ccc([As](=O)(O)O)c(O)c1	.	2	.	.	.
CCCCC[CH2][Hg][n+]1c[nH]c2nc(N)[nH]c(=S)c21	.	8	.	.	.
O=P1(NCc2ccco2)COc2ccccc2OC1	-1	9	6	2	211*[fluorescence artefact?]
CC12CCC(=O)C=C1CCC1C2CCC2(C)C(O)CCC12 (configuration not stated)	-1	-5	-2	6	122
CC(=O)OC1=CC2=CC[C@H]3[C@@H]4CCC(=O)[C@@]4(C)CC(=O)[C@]3(S)[C@]2(C)CC1	.	35	.	.	.
CCOc1ccc2[nH]c(=O)c(CN(CCO)C3(c4nnnn4C4CCCCC4)CCCCC3)cc2c1	12	-2	11	-1	239*
COc1ccc2[nH]c(C)c(CCN3CCC(=O)C(C)C3C)c2c1 (configuration not stated)	41	0	-7	64*[fluorescence artefact?]	83
NNc1c(C(N)=O)c2c(N)ncnc2n1[C@H]1O[C@H](CO)[C@@H](O)[C@@H]1O	.	9	.	.	.
N#CS.N=C=S.N=C=S.[Cu].[NH2-].[NH2-].[NH2-].[NH2-].c1ccc2ncccc2c1	.	63*	.	.	.
C[C@]12CC[C@H](O)C[C@@H]1CC[C@H]1[C@H]2CC[C@]2(C)[C@@H]1CC[C@H]2C(=O)C[C@H](O)C(F)(F)F	.	0	.	.	.
CC1CCC(NCC(O)c2ccccc2)CC1 (configuration not stated)	1	-3	-2	-4	294*[fluorescence artefact?]
C[C@@]12CN(CC[N+](C)(C)C)C[C@]1(C)[C@H]1CC[C@@H]2O1	.	28	.	.	.
CO[C@H]1[C@H](O)[C@@H](O[C@@H]2[C@@H](Oc3cccc4c(O)c5c(=O)oc6ccc(C)c7c(=O)oc(c34)c5c67)O[C@@H](C)[C@H](O)[C@H]2O)O[C@@H](C)[C@@H]1O	.	-3	.	.	.
Cn1cccc1CN1CCN(C(=O)COc2ccccc2)CC1	0	-10	1	93*[fluorescence artefact?]	101
CC(=O)O[C@H]1CC[C@H]2[C@H]3CCC4=C[C@@H](C5SCCS5)[C@H](OC(C)=O)C[C@]4(C)[C@@H]3CC[C@]12C	.	98*	.	.	.
COc1cc2c3cc1Oc1c(O)c(OC)cc4c1[C@@H](Cc1ccc(cc1)Oc1cc(ccc1O)C[C@@H]3N(C)CC2)N(C)CC4	.	59*	.	.	.
CC(C)[C@]1(O)[C@@H](OC(=O)c2ccc[nH]2)[C@@]2(O)[C@@]3(C)C[C@]4(O)O[C@@]5([C@H](O)[C@@H](C)CC[C@@]35O)[C@@]2(O)[C@@]41C	.	0	.	.	.
C[N+]1([O-])[C@@H]2CC(OC(=O)[C@@H](CO)c3ccccc3)C[C@H]1[C@H]1O[C@H]12 (some centres not stated)	.	22	.	.	.
O=C(O)C[C@@H]1NCc2cc3ccccc3nc21	.	51*	.	.	.
CN1CCN(c2ccc(N)cc2)CC1	84*[fluorescence artefact?]	11	7	91*[fluorescence artefact?]	14
COc1cc(CN2CCN(C(=O)COc3ccccc3)CC2)cc(OC)c1OC	-10	-3	10	6	104
SMILES	ERa coact inh	Smad3 FoxH1 inh	Candida biofilm	ERb coact inh	ERa coact pot
Cn1c(=O)c2[nH]cnc2n(C)c1=O.[CH2-][C@H](Cc1cccc2cc(C(=O)O)c(=O)oc12)OC.[Hg].[OH-]	.	68*	.	.	.
CCC(C)NC(=O)c1c(N)n(CCCOC)c2nc3ccccc3nc12 (configuration not stated)	4	52*	9	4	85
C[n+]1c(/C=C/c2ccc(O)c3ncccc23)[se]c2ccccc21	.	50	.	.	.
COC(=O)C[C@]1(C(=O)OC)CN(C#N)N(c2ccc(Cl)cc2)C12c1ccccc1-c1ccccc12	-6	72*[fluorescence artefact?]	7	1	98
CCCOC(=O)[C@H]1[C@@H](C(=O)O)[C@H]2CC[C@@H]1O2	.	-4	.	.	.
O=S(=O)(Nc1nccs1)c1ccc([As](=O)(O)O)cc1	.	102*	.	.	.
C[C@]12CCC(=O)C=C1CCC1C2CC[C@@]2(C)C1CC[C@@]2(O)CC#N (some centres not stated)	1	2	5	54*	97
C[C@@]12CC[C@@H]3[C@H](CCC4=CC(=O)CC[C@H]43)[C@H]1CC[C@H]2OC1(O)C(=O)c2ccccc2C1=O	.	54*	.	.	.
O=P1(NC2CCCC2)COc2ccccc2OC1	4	4	7	4	109
C[C@@H]1[C@H]2C=C[C@@H]1[C@H](c1c3ccc(=O)c(O)c-3oc3c(O)c(O)ccc13)[C@@H]2C(=O)O	.	102*	.	.	.
CCN(CC)P(=O)(NC(=O)C(Cl)(Cl)Cl)N(CC)CC.[Cl-].[Cl-].[Cl-].[Nd+3]	69*[fluorescence artefact?]	67*[fluorescence artefact?]	4	50*[fluorescence artefact?]	95
